# Test results: PubChem BioAssay (NCATS)
# Inconclusive results are not listed. Unmarked numbers belong to inactive results. Calls come from the whole dose curve; as a rule, active = well fitted curve in the direction sought with a large enough effect in the signal ratio; inconclusive = small, poorly fitted or top-dose-only effect, or effect the other way, or a change in a side signal; inactive = no such curve, though single readings can be large or run the other way; the % refers to the signal ratio.
# Experiment: Validation of Assay for Modulators of Lamin A Splicing (AID 1459);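 note: cells exposed to compound for two days before reading; 0% is about no effect; ratio rise marks activators and ratio drop marks inhibitors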
# Conditions: Lamin A splicing dual RFP/GFP fluorescence reporter; series mostly up to 9.22 µM; ratio change, both ways: at the top concentration
# Excerpt: Hutchinson-Gilford Progeria Syndrome (HGPS) is a pediatric premature aging disease caused by a spontaneous mutation in the lamin A/C (LMNA) gene. The mutation activates a cryptic splice site in the LMNA pre-mRNA which results in production of a pre-lamin A protein that cannot be processed properly. The mutant protein accumulates in the nucleus and negatively affects numerous cellular functions. Correction of the splicing defect in HGPS patient cells using a targeted oligonucleotide (exo11) leads to reversal of the cellular disease phenotypes. To identify small molecule modulators of aberrant LMNA splicing, a homogenous assay was constructed in HeLa cells that used a GFP containing minigene to report on correction of aberrant splicing in lamin A and a RFP (DsRed2) to report on cell viability, uniformity and nonspecific effects on the assay signal. This assay was adapted to laser-scanning microplate cytometry (Acumen, TTP Labtech) where miniaturization of the assay to a 1,536-well plate format was possible.
# Bowen, W. P.; Wylie, P. G. Application of Laser-Scanning Fluorescence Microplate Cytometry in High Content Screening. Assay Drug Dev Technol 2006;4:209-221.
# Scaffidi P, Misteli T. Reversal of the cellular phenotype in the premature aging disease Hutchinson-Gilford progeria syndrome. Nat. Med. 2005;11:440-445.
# NCGC Assay Protocol Summary:
# Reagents/Controls: Stable clones expressing DsRed2 and lamin A-EGFP were generated by Cell and Molecular Technologies in S3 HeLa cells.
# HeLa cells were prepared for the assay when they were 70-90% confluent. The cells were counted and resuspended in Opti-MEM I (no phenol red; Gibco), 2% FBS, 1% penicillin/ streptomycin (Gibco) at concentration of 120 cells/uL concentration. The suspension was passed through a Falcon basket filter with pore size 40um (Beckton Dickson).
# Control titrations: column […] 1536-well plate contained a sixteen point titration (1:2 dilutions) in duplicate of ancitabine (Sigma: A8598) beginning at 40 uM final concentration. Column 2 contained a sixteen point titration (1:2 dilutions) of cycloheximide beginning at 1.4 mM final concentration. Column 3 contained ancitabine at 40 uM and column 4 contained was the vehicle control (0.5% DMSO final concentration).
# 5 uL of HeLa cells were plated in Aurora LoBase black clear bottom (cyclic-olefin polymer) 1536-well plates at a final density of 600 cells/well. Controls and library compounds were added with a 1536-well pin array using the Kalypsys pin-tool. The plates were then incubated for 48 hrs in a cell-culture incubator (37 °C; 5% CO2, 98% humidity). Following incubation the plates were read on the Acumen Explorer using the 488 nm laser. Data was collected on objects between 10 and 100 um in size. Cell objects were defined by a 15 um width x 10 um depth filter. The ratio of the total object intensity in PMT1 (500-530 nm emission; GFP) over PMT3 (575-640 nm emission; RFP) was calculated for analysis.
# Keywords: NIH Roadmap, MLSCN, MLI, MLSMR, qHTS, NCGC, lamin A, Progeria, RNA splicing.
row,SMILES,"ratio change, both ways"
1,NCCNC(=O)c1ncsc1-c1cccc(F)c1,6.37%
2,COc1ccc(/C=C/C(=O)Nc2ccccc2C(=O)O)cc1OC,-7.63%
3,O=c1[nH]c2cc([N+](=O)[O-])c([N+](=O)[O-])cc2[nH]c1=O,7.32%
4,Cc1ccc(C(=O)O[C@H](C(=O)O)[C@@H](OC(=O)c2ccc(C)cc2)C(=O)O)cc1 (tested in a mixture with another compound),-9.7%
5,O=C(O)c1cc(=O)c2ccccc2[nH]1,-17.5%
6,COc1cc2c(CCNC(C)=O)c[nH]c2cc1Cl,6.61%
7,NC(=O)C(=O)O,-5%
8,O=c1[nH]c2cc(C(F)(F)F)ccc2n1-c1cc(C(F)(F)F)ccc1O,6.09%
9,CC(=O)N[C@H](C(=O)O)C(C)(C)SN=O,-5.57%
10,O=C(O)c1cc([N+](=O)[O-])ccc1NCCCc1ccccc1,-4.48%
11,COc1cc(C(O)CO)ccc1OS(=O)(=O)O (stereo not given),-7.83%
12,O=C(O)CC[C@@H](C(=O)O)N1C(=O)c2ccccc2C1=O,-8.55%
13,O=C(/C=C/c1ccc(O)cc1)c1ccc(O)cc1O,-14.6%
14,C=C/C(C)=C/[C@@]1(C)SC(=O)C(C)=C1O,-5.65%
15,C[N+](C)(CCCCCC[N+](C)(C)CCCN1C(=O)c2cccc3cccc(c23)C1=O)CCCN1C(=O)c2cccc3cccc(c23)C1=O,-5.7%
16,O=C(O)c1cc(=O)c2c(Cl)cc(Cl)cc2[nH]1,6.72%
17,Cn1c(=O)c2[nH]c(-c3ccccc3)nc2n(C)c1=O,-9.54%
18,O=C(O)[C@@H]1C[C@@H](C(=O)O)N1,-17.2%
19,N#C/C(=C\c1ccc(O)c(O)c1)C(=O)c1ccc(O)c(O)c1,-5.15%
20,COc1cc2nc(N3CCN(C(=O)OCc4ccccc4)C(C(=O)NC(C)(C)C)C3)nc(N)c2cc1OC (stereo not given),-15.6%

row,SMILES,"ratio change, both ways"
1,Fc1cccc(/C=N/N=C/c2cccc(F)c2)c1,-2.35%
2,Cc1ccccc1CNc1ncnc2c1ncn2C1OC(CO)C(O)C1O (stereo not given),-9.3%
3,c1cnc2c(c1)ccc1cccnc12,-12.9%
4,CCCCC/C=C\CC(O)/C=C/c1cccc(CC(O)CCCCO)n1 (stereo not given),-7.95%
5,CN1C2CCC1CC(OC(=O)C(O)c1ccccc1)C2 (stereo not given),-4.49%
6,O=C(O)CNC(=O)C(CS)Cc1ccccc1 (stereo not given),-7.42%
7,OC[C@H]1O[C@@H](n2cnc3c(NC4CCCCC4)ncnc32)[C@H](O)[C@@H]1O,-6.11%
8,O=C(O)[C@@H]1C[C@H](C(=O)O)N1,-9.52%
9,CC(C)NCC(O)COc1cccc2ccccc12 (stereo not given),-9.29%
10,COC(=O)c1c(C)[nH]c(C)c1C(=O)c1ccccc1Cc1ccccc1,-10.1%
11,NCCSSCCN,4.63%
12,NCCCCCCCCCCN,-5.66%
13,CN1CCc2cc(NC(=O)Nc3cccnc3)ccc21,5.27%
14,CC1CN(S(=O)(=O)c2cccc3cnccc23)CCN1 (stereo not given),5.03%
15,O=C(O)CC1CCCc2ccccc2C1O (stereo not given),-7.09%
16,NC(CCCP(=O)(O)O)C(=O)O (stereo not given),15.4%
17,Cc1cc(NC(=O)Nc2ccc3c(ccn3C)c2)sn1,-13.9%
18,Fc1ccc(C(OCCCc2cnc[nH]2)c2ccc(F)cc2)cc1,-7.42%
19,NC(N)=NC(=O)c1nc(Cl)c(N2CCCCCC2)nc1N,16.7%
20,CN[C@H](CC(C)C)C(=O)N[C@H]1C(=O)N[C@@H](CC(N)=O)C(=O)N[C@H]2C(=O)N[C@H]3C(=O)N[C@H](C(=O)N[C@H](C(=O)O)c4cc(O)cc(O)c4-c4cc3ccc4O)[C@H](O)c3ccc(c(Cl)c3)Oc3cc2cc(c3O[C@@H]2O[C@H](CO)[C@@H](O)[C@H](O)[C@H]2O[C@H]2C[C@](C)(N)[C@H](O)[C@H](C)O2)Oc2ccc(cc2Cl)[C@H]1O,5.38%
